Screening data (PubChem)
RAD54 inh = RAD54 (human) branch migration inhibition. Q92698. RAD54 Holliday junction branch migration, FAM/BHQ fluorescence. inhibition, % at 10.4 µM. 360,000 compounds, 0.14% hits. AID 602329;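 active means mean normalized replicate activity at least 40 and at least half of replicates scoring 40 or more; inconclusive means only one of the two criteria met; inactive means mean below 40 and under half of replicates reaching 40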;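 further: inhibitors cause a drop in the FAM fluorescence signal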
Target sequence (Q92698 whole entry, looked up): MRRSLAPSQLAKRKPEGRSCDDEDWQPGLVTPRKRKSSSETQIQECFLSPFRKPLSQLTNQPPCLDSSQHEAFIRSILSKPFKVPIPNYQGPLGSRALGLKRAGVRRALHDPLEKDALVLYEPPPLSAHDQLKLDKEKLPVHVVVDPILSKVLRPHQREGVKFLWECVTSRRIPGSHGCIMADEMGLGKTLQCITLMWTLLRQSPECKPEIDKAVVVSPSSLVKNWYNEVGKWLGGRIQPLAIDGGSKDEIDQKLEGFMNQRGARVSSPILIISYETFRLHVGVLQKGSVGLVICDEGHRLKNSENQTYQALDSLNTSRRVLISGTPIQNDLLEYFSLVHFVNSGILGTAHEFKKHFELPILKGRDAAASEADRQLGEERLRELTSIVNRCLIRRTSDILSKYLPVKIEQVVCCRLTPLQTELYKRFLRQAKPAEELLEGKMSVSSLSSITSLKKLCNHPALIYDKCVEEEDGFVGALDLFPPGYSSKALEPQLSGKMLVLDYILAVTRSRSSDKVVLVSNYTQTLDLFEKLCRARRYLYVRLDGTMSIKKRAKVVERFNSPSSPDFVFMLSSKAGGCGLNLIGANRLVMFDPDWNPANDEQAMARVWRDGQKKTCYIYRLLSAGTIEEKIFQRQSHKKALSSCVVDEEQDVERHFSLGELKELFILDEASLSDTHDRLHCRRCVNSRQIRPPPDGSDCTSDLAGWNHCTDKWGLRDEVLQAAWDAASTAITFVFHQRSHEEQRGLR
RAD52 anneal inh = RAD52 (human) annealing inhibition; recombinant RAD52 DNA annealing, FRET fluorescence; inhibition, % at 18.7 µM; 360,000 compounds, 0.46% hits; AID 651710;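 active means every replicate showing at least 50% inhibition; inconclusive means mean inhibition at least 50% but not in every replicate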
NSD2 HMT inh = NSD2 (human) methyltransferase inhibition; 310,000 compounds, 0.54% hits; inhibition, % at 12.5 µM; AID 743445; NSD2 peptide methylation, AlphaScreen, 120 min; in the data active means inhibition above about 50%
Glyco luc inh = blocks N-linked glycosylation in D54 reporter cells | D54 ERlucT glycosylation luciferase reporter, 24 h; percent of 100 nM tunicamycin response | reporter increase, % at 12.5 µM | 360,000 compounds, 0.23% hits | AID 588692;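 active means mean luciferase reporter signal, scaled so untreated is 0 and the glycosylation-blocking control 100, at or above a set limit in every replicate; inconclusive means mean reaches the limit but not every replicate does; inactive means mean below the limit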;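 further: luciferase carries N-glycosylation sites so blocking glycosylation raises the light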
Casp6 inh = blocks human caspase-6 cleavage activity | inhibition, % at 12.5 µM | purified caspase-6, Z-VEID-R110 cleavage fluorescence | 350,000 compounds, 0.53% hits;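 active means mean inhibition across replicates at least about 35%, with every replicate also reaching that limit, limit read from the data; inconclusive means only one of the two criteria met; inactive means neither criterion met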
Rad54 DNA ctr = binds DNA, flagging false Rad54 inhibitor hits. Acridine orange-DNA displacement, fluorescence polarization, 20 min. 460 compounds, 8% hits. shares compounds with RAD54 inh. AC50, µM (series often up to 35 µM);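 active means signal drop giving an AC50 within twice the top valid tested concentration of each sample, actives reach about 35 µM in these data; inactive means activity opposite to expected, plus the rest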;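 further: polarization loss reports compound binding to salmon sperm DNA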
RAD52 DNA ctr = DNA binding artifact in RAD52 counter-screen | shares compounds with RAD52 anneal inh | Salmon sperm DNA/acridine orange FP displacement | AC50, µM | 1,000 compounds, 8% hits | AID 652128;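 active means fitted half-maximal concentration for signal loss at or below twice the highest dose tested, in every separate run, actives reach about 64 µM in these data; inconclusive means runs disagree, or flat partial signal loss, or poor fit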
Each line names hits and unclear results; the compound was inactive in the other large screens (follow-up assays come after a bar, where shown). Hits are enriched below; roughly 1.2% of the tested compounds scored in any of these assays.

CN(C)c1ccc(Nc2nc(N)c3ccccc3n2)cc1	none (no result: NSD2 HMT inh) | RAD52 DNA ctr inactive
COc1ccc(NC(=O)Nc2ccc3c(c2)CC(=O)N([C@H](C)CO)C[C@@H](C)[C@@H](CN(C)C(=O)Nc2ccc(OC)cc2)O3)cc1	none (no result: NSD2 HMT inh, Glyco luc inh)
CN1CCN(c2nc(-c3cccc([N+](=O)[O-])c3)nc3ccccc23)CC1	RAD54 inh 75 | Rad54 DNA ctr inactive | RAD52 DNA ctr inactive
CN(C)CCNC(=O)c1cccc(-c2cnc3c(NC=O)cc(-c4ccc(C(=O)N5CCOCC5)cc4)cn23)c1	RAD54 inh inconclusive, RAD52 anneal inh 63 | Rad54 DNA ctr inactive | RAD52 DNA ctr inactive
CCN(CC)CCN(C(=O)c1ccc2ncsc2c1)c1nc2cc3c(cc2s1)OCO3	RAD54 inh inconclusive | Rad54 DNA ctr inactive
CCCCN(CC)CCCNC(=O)c1cc2c(-c3ccc(OC)c(OC)c3)nn(C)c2s1	RAD54 inh 91, RAD52 anneal inh 94 | Rad54 DNA ctr inactive | RAD52 DNA ctr inactive
CCCN(CCC)CCCNC(=S)Nc1ccc2nc(N3CCN(C)CC3)cc(C)c2c1	RAD54 inh 63, RAD52 anneal inh 75 | Rad54 DNA ctr inactive | RAD52 DNA ctr inactive
CCC(=O)N(C)C[C@@H]1Oc2cc(C#CC3(O)CCCC3)ccc2S(=O)(=O)N([C@@H](C)CO)C[C@H]1C	none (no result: NSD2 HMT inh, Glyco luc inh)
CO[C@H](CN(C)C(=O)c1cnccn1)[C@H](C)CN([C@@H](C)CO)S(=O)(=O)c1ccc(Cl)cc1	none (no result: NSD2 HMT inh, Glyco luc inh)
c1ccc2c(c1)[nH]c1c(N3CCN(C4CCCCC4)CC3)ncnc12	RAD54 inh inconclusive (no result: RAD52 anneal inh, Casp6 inh) | Rad54 DNA ctr inactive
COC(=O)c1c2oc(c1C(=O)OC)C(=O)N(C)Cc1cn(nn1)C[C@@H](Cc1ccccc1)NC(=O)N[C@H](CO)CC2	none (no result: NSD2 HMT inh, Glyco luc inh)
COc1ccc(-c2cnc3c(NC(C)=O)cc(-c4cccc(C(=O)NCCN(C)C)c4)cn23)cc1OC	RAD54 inh 76.4, RAD52 anneal inh 100.8 | Rad54 DNA ctr inactive | RAD52 DNA ctr inactive
CCN1CCN(c2cc(C)c3cc(NC(=S)N4CC(C)CC(C)C4)ccc3n2)CC1 (stereo not given)	RAD54 inh inconclusive, RAD52 anneal inh 52.5 | Rad54 DNA ctr inactive | RAD52 DNA ctr inactive
O=C(NCCc1cccs1)C1CC(c2ccccc2F)=NO1 (stereo not given)	none (no result: RAD52 anneal inh, NSD2 HMT inh, Casp6 inh)
Cc1cc2ncn(-c3ncccc3[N+](=O)[O-])c2cc1C	none
Cc1ccc(-c2nc(C(=O)NCCCN(C)C)cc3c2[nH]c2ccccc23)cc1	RAD54 inh 105.4, RAD52 anneal inh 92.9, Glyco luc inh 46.2 | Rad54 DNA ctr inactive | RAD52 DNA ctr inconclusive
COc1cccc(-c2cnc3c(NC(C)=O)cc(-c4cccc(C(=O)NCCN(C)C)c4)cn23)c1	RAD54 inh 78.2, RAD52 anneal inh 99.9 | Rad54 DNA ctr inactive | RAD52 DNA ctr inactive
CN(C)CCNC(=O)c1cccc(-c2cnc3c(NC=O)cc(-c4ccccc4F)cn23)c1	RAD54 inh 63, RAD52 anneal inh 96 | Rad54 DNA ctr inactive | RAD52 DNA ctr inactive
Nc1nc(N)c2c(ccc3nccc32)[nH]1	RAD54 inh 62, RAD52 anneal inh 77 (no result: NSD2 HMT inh) | Rad54 DNA ctr inactive | RAD52 DNA ctr inactive
CCN(CC)CCN(C(=O)C1=COCCO1)c1nc2c(OC)ccc(OC)c2s1	RAD54 inh 77, RAD52 anneal inh 88 | Rad54 DNA ctr inactive | RAD52 DNA ctr inactive
C[C@@H]1CN([C@H](C)CO)C(=O)c2cc(NC(=O)Cc3ccccc3)ccc2O[C@@H](C)CCCCO[C@H]1CN(C)S(=O)(=O)c1ccc(F)cc1	none (no result: RAD52 anneal inh, NSD2 HMT inh, Glyco luc inh, Casp6 inh)
CCN(CC)CCN1CCN(c2cncc(-c3cccc(N)c3)n2)CC1	RAD54 inh 73.2, RAD52 anneal inh 99.0 | Rad54 DNA ctr inactive | RAD52 DNA ctr inactive
CO[C@H]1CN(C)C(=O)c2cc(NC(C)=O)ccc2OC[C@H](C)N(Cc2cccc(F)c2)C[C@H]1C	none (no result: NSD2 HMT inh, Glyco luc inh)
CCOC(=O)c1cnc2ccc(OCC)cc2c1NCCCN1CCOCC1	RAD54 inh 100.8, RAD52 anneal inh 70.3 | Rad54 DNA ctr inactive | RAD52 DNA ctr inactive
CN(C)CCNC(=O)c1cccc(-c2cnc3c(NC=O)cc(-c4cccs4)cn23)c1	RAD54 inh 63, RAD52 anneal inh 68 | Rad54 DNA ctr inactive | RAD52 DNA ctr inactive
Cn1c2ccccc2c(=O)c2ccc(NCc3ccc4c(c3)OCO4)cc21	none (no result: NSD2 HMT inh)
O=C1CCCC(O)=C1N=Nc1ccc2c(c1)OCO2	none
COc1ccc(Nc2cc(C)nc3ccc(OC)cc23)cc1	RAD54 inh 64.0, RAD52 anneal inh 55.5 | Rad54 DNA ctr inactive | RAD52 DNA ctr inactive
CCOC(=O)c1cnc2ccc(OCC)cc2c1NCCN1CCOCC1	none
COc1cc2ccccc2cc1C(=O)N(CCN(C)C)c1nc2c(OC)ccc(OC)c2s1	RAD54 inh 60, RAD52 anneal inh 94 | Rad54 DNA ctr inactive | RAD52 DNA ctr inactive
CCNC(=O)[C@@H]1[C@@H](CO)[C@@H]2Cn3c(ccc(/C=C/c4ccccc4)c3=O)[C@@H]2N1C(=O)C1CC1	none (no result: NSD2 HMT inh, Glyco luc inh)
Cc1c(C)n(CCN(C)C)c2ccc(C(=O)OCCN(C)C)cc12	RAD54 inh 104, RAD52 anneal inh 103 | Rad54 DNA ctr inactive | RAD52 DNA ctr inactive
COC(=O)c1c(NC(=O)/C=C/C(=O)O)sc(C)c1-c1ccc(C)cc1	none
O=C1/C(=C\c2ccc(-c3ccccc3Cl)o2)SC(=S)N1CC1CCCO1 (stereo not given)	none (no result: RAD52 anneal inh, Casp6 inh)
COc1ccc(S(=O)(=O)Nc2cccc3c2O[C@@H](CN(C)CC2CC2)[C@H](C)CN([C@H](C)CO)C3=O)cc1	none (no result: NSD2 HMT inh, Glyco luc inh)
O=C(Nc1ccccc1F)N[C@H]1CC[C@@H](CCNC(=O)C2CCC2)O[C@H]1CO	none (no result: NSD2 HMT inh, Glyco luc inh)
Cn1c2ccccc2c(=O)c2cc(NCCCN3CCOCC3)ccc21	RAD54 inh 116, RAD52 anneal inh 70 (no result: NSD2 HMT inh) | Rad54 DNA ctr inactive | RAD52 DNA ctr inactive
O=C(COc1ccc2c(c1)oc(=O)c1ccccc12)NCCCN1CCOCC1	RAD54 inh inconclusive | Rad54 DNA ctr inactive
CCN(CC)CCCNC(=O)c1cc2c(-c3cccc(OC)c3)nn(C)c2s1	RAD54 inh 73, RAD52 anneal inh 92 | Rad54 DNA ctr inactive | RAD52 DNA ctr inactive
CCCCCC(O)CCCC(=O)O (stereo not given)	none (no result: NSD2 HMT inh)
COc1cccc2sc3cc(NCCCN4CCOCC4)ccc3c(=O)c12	RAD54 inh 78, RAD52 anneal inh 62 (no result: NSD2 HMT inh) | Rad54 DNA ctr inactive | RAD52 DNA ctr inactive
CN1CCC[C@H]1CCNc1ccc2c(=O)c3ccccc3n(C)c2c1	RAD54 inh 90, RAD52 anneal inh 50 (no result: NSD2 HMT inh) | Rad54 DNA ctr inactive | RAD52 DNA ctr inactive
CCOc1ccccc1/C=N/Nc1nc(C)cc(=O)[nH]1	none (no result: RAD52 anneal inh, Casp6 inh)
COc1ccc2c3c([nH]c2c1)[C@@H](CO)N(Cc1cccc(Cl)c1)CC31CN(C)C1	none (no result: RAD54 inh, NSD2 HMT inh, Glyco luc inh, Casp6 inh)
COc1ccc2c(c1)[C@H]1[C@H](CO2)[C@H](c2ccccc2)[C@]2(C)C(=O)N[C@H](C)C(=O)N12	none (no result: NSD2 HMT inh)
O=C1NC(=S)S/C1=C1\Sc2ccccc2N1CCCS(=O)(=O)O	none (no result: RAD52 anneal inh, Casp6 inh)
